# From PubChem BioAssay (EPA / NIEHS)
# Inconclusive results are not listed. Active and inactive are the calls of the source. Rule for the calls, unless noted: active = hit-call score of the fitted dose curve at least 0.9, where 1 is the maximum; inconclusive = response in the unintended direction; inactive = score below 0.9.
# Legend:
# [1] = CEETOX_H295R_ANDR: CeeTox H295R High-throughput Steroidogenesis Assay for Androstenedione (ANDR) (AID 2283436; active = hit-call score of the fitted dose curve at least 0.9, where 1 is the maximum; inactive = score below 0.9); conditions: actives raise or lower the signal
# Method in brief: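 Medium from 48 h chemical-treated H295R adrenal cells was extracted with MTBE and androstenedione measured by LC-MS/MS. Activity was fit in both directions relative to DMSO. Cytotoxic concentrations were re-tested after dilution until MTT viability reached ≥70%.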
# [2] = CEETOX_H295R_TESTO: CeeTox H295R High-throughput Steroidogenesis Assay for Testosterone (TESTO) (AID 2283457; active = hit-call score of the fitted dose curve at least 0.9, where 1 is the maximum; inactive = score below 0.9); conditions: actives raise or lower the signal
# Method in brief: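 Testosterone synthesis is assessed in human adrenocortical H295R cells after 48 h of chemical exposure, using HPLC-MS/MS of extracted medium. Activity is fitted in both directions against DMSO control.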
# [3] = molecular target: human Thromboxane A2 Receptor (TXA2), TBXA2R (gene 6915) (UniProt P21731); assay: NVS_GPCR_hTXA2: NovaScreen (NVS) G Protein-Coupled Receptor Assay for human Thromboxane A2 Receptor (TXA2) (AID 2283282);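 note: actives reduce bound radioligand signal relative to DMSO baseline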
# Method in brief: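 Biochem binding, human platelets, cell-free; competitive radioligand displacement; 1 h; filter radiodetection. 25 uM duplicate primary, conc. series secondary; DMSO neg. ctrl.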
# [4] = molecular target: human Thyroid Receptor Alpha (TRa), THRA (gene 7067) (UniProt P10827); assay: NVS_NR_hTRa_Antagonist: NovaScreen (NVS) Nuclear Receptor Binding Assay for human Thyroid Receptor Alpha Antagonism (TRa) (AID 2283362)
# Method in brief: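 Chemicals were first screened in duplicate at 25 uM, then actives were retested in concentration series. Binding to the extracted receptor was measured 1 h after dosing by AlphaLISA chemiluminescence, with decreased signal versus DMSO scored as activity.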
# [5] = CCTE_Shafer_MEA_dev_bursting_electrodes_number: CCTE's Neural Network Formation Assay for Number of Bursting Electrodes, Shafer Lab (AID 2284043)
# Method in brief: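 Number of electrodes reaching ≥1 burst every 2 min was recorded at DIV 5, 7, 9 and 12 and collapsed as trapezoidal area under the curve. Cultures were rat cortical neurons on MEA plates, dosed continuously from plating with medium and treatment refreshed on DIV 5 and 9.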
# [6] = TAMU_PeakParms_SingleDonor1434_Chronotropy: Texas A&M University (TAMU) 1.5-hr Human Induced Pluripotent Stem Cell (iPSC)-derived Cardiomyocytes Calcium (Ca+2) Flux Assay for Cardiotoxicity: Chronotropy (changes in peak frequency) (AID 2284217; active = hit-call score of the fitted dose curve at least 0.9, where 1 is the maximum; inactive = score below 0.9); conditions: actives raise or lower the signal
# Method in brief: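 iPSC-CMs, donor 1434; 4 conc (0.2–100 uM), 0.5% v/v DMSO, 90 min, 37C/5% CO2; Ca2+ flux fluorescence → peak.freq.avg; peak.freq.avg = 0 dropped; bidirectional fit vs DMSO; EC05 POD.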
# [7] = TAMU_PeakParms_SingleDonor1434_QT: Texas A&M University (TAMU) 1.5-hr Human Induced Pluripotent Stem Cell (iPSC)-derived Cardiomyocytes Calcium (Ca+2) Flux Assay for Cardiotoxicity: QT (decay-rise ratio) (AID 2284235)
# Method in brief: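 Decay/rise ratio of calcium-flux fluorescence scored after 90 min exposure (37C) of donor 1434 iPSC cardiomyocytes to 0.2–100 uM (0.5% DMSO). Beat-cessation and severe-notch points removed; POD is EC05, a 5% rise over DMSO.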
# [8] = molecular target: human Tyrosine Protein Kinase Receptor Tie-2 (Tie2), TEK (gene 7010) (UniProt Q02763); assay: NVS_ENZ_hTie2: NovaScreen (NVS) Enzymatic Assay for human Tyrosine Protein Kinase Receptor Tie-2 (Tie2) (AID 2283225)
# Method in brief: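 Substrate and product were separated by mobility shift and detected by fluorescence after a 1-hour reaction with recombinant Tie2. Chemicals passing a 25 uM single-point screen were titrated to a maximum of 50 uM. Results were normalized to DMSO baseline.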
# [9] = read-out: Cyclin D2 (CCND2), CCND2 (gene 894); assay: LTEA_HepaRG_CCND2: Life Technologies and Expression Analysis (LTEA) Assay for Cyclin D2 (CCND2) using HepaRG (AID 2283449; active = hit-call score of the fitted dose curve at least 0.9, where 1 is the maximum; inactive = score below 0.9); conditions: mRNA level, 48 h; actives raise or lower the signal
# Method in brief: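 CCND2 transcript levels, quantified by qRT-PCR and normalised to three housekeeping genes, were fitted bidirectionally against 0.5% DMSO. HepaRG cultures were dosed 48 h in duplicate with an 8-point half-log series up to 100 uM.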
# [10] = read-out: Nuclear factor NF-kappa-B p105 subunit (Homo sapiens) (UniProt P19838); assay: LTEA_HepaRG_NFKB1: Life Technologies and Expression Analysis (LTEA) Assay for Nuclear Factor Kappa B Subunit 1 (NFKB1) using HepaRG (AID 2283521; active = hit-call score of the fitted dose curve at least 0.9, where 1 is the maximum; inactive = score below 0.9;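 note: TaqMan qRT-PCR transcript normalised to ACTB GAPDH and POLR2A housekeeping genes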); conditions: mRNA level, 48 h; actives raise or lower the signal
# Method in brief: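 Differentiated human HepaRG cells were exposed for 48 h in serum-free induction medium to eight concentrations (top 100 uM, half-log steps, 0.5% DMSO), in duplicate. NFKB1 mRNA was measured by TaqMan qRT-PCR, normalized to ACTB/GAPDH/POLR2A, and fitted bidirectionally against DMSO.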
# [11] = Tanguay_ZF_120hpf_CIRC_legacy: (Legacy) Oregon State University Tanguay Lab 120 Hour Post-fertilization zebrafish Assay for Circulatory Malformation (AID 2283651)
# Method in brief: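 Binary circulatory malformation call at 120 hpf by brightfield imaging of zebrafish larvae; chorion removed at 4 hpf, static exposure from 6 hpf in sealed dark plates at 28C, final DMSO 0.64%; non-mortality endpoints skipped if embryo died.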
# CDK2 (gene 1017) = CDK2 (gene 1017) (UniProt P24941); assay: NVS_ENZ_hCDK2: NovaScreen (NVS) Enzymatic Assay for human Cyclin-Cependent Kinase 2 (CDK2) (AID 2283144)
# Method in brief: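 Compounds screened in duplicate at 25 uM, then in singleton concentration-response to a maximum of 50 uM, against recombinant CDK2; kinase activity read 1 hr after dosing by fluorescence with mobility-shift separation of substrate and product.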
# [12] = molecular target: human Fibroblast Growth Factor Receptor 1 (FGFR1), FGFR1 (gene 2260) (UniProt P11362); assay: NVS_ENZ_hFGFR1: NovaScreen (NVS) Enzymatic Assay for human Fibroblast Growth Factor Receptor 1 (FGFR1) (AID 2283159)
# Method in brief: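 Cell-free recombinant kinase with fluorescent substrate, product separated by electrophoretic mobility shift; read 1 hour after dosing, loss of signal relative to DMSO. Initial screen in duplicate at 25 uM, actives followed in concentration series.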
# [13] = molecular target: human Protein Tyrosine Phosphatase Receptor Type M (PTPRM), PTPRM (gene 5797) (UniProt P28827); assay: NVS_ENZ_hPTPRM: NovaScreen (NVS) Enzymatic Assay for human Protein Tyrosine Phosphatase Receptor Type M (PTPRM) (AID 2283215)
# Method in brief: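 Read-out is fluorescence after electrophoretic separation of substrate and product, taken 1.33 h post-dosing with recombinant enzyme. Compounds screened at 25 uM in duplicate, then concentration series for actives; activity as signal loss relative to DMSO.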
# [14] = read-out: Fatty Acid-Binding Protein 1 (FABP1), FABP1 (gene 2168); assay: LTEA_HepaRG_FABP1: Life Technologies and Expression Analysis (LTEA) Assay for Fatty Acid-Binding Protein 1 (FABP1) using HepaRG (AID 2283494; active = hit-call score of the fitted dose curve at least 0.9, where 1 is the maximum; inactive = score below 0.9); conditions: mRNA level, 48 h; actives raise or lower the signal
# Method in brief: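 FABP1 expression by TaqMan qRT-PCR, normalised to three housekeeping genes, in HepaRG cells after 48 h chemical treatment. Eight-point half-log series topping at 100 uM in 0.5% DMSO, duplicates; gain or loss fitted relative to vehicle.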
# [15] = read-out: Hypoxia-inducible factor 1-alpha (Homo sapiens) (UniProt Q16665); assay: LTEA_HepaRG_HIF1A: Life Technologies and Expression Analysis (LTEA) Assay for Hypoxia-inducible factor 1 (HIF1A) Trancription factor using HepaRG (AID 2283503; active = hit-call score of the fitted dose curve at least 0.9, where 1 is the maximum; inactive = score below 0.9); conditions: mRNA level, 48 h; actives raise or lower the signal
# Method in brief: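 HIF1A transcript level read by qRT-PCR (ACTB, GAPDH, POLR2A normalization) after 48 h chemical exposure of HepaRG cultures. Eight half-log concentrations, top 100 uM, 0.5% DMSO vehicle, duplicates; bidirectional curve fit against DMSO baseline.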
# [16] = molecular target: Cytochrome P450 2C19 (Homo sapiens) (UniProt P33261); assay: NVS_ADME_hCYP2C19: NovaScreen (NVS) CYP450-related Enzyme Activity (ADME) Assay for human CYP2C19 (AID 2283113);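 note: potency for inhibition seen as loss of fluorescent signal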
# Method in brief: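 Chemicals first screened in duplicate at 10 uM against recombinant human enzyme produced in insect cells; confirmed actives then run as concentration series. Fluorogenic substrate turnover read by fluorescence after 1 h, normalised to acetonitrile.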
# [17] = test system: zebrafish Estrogen Receptor (ESR2B), gene 317733; assay: ATG_zfER2b_XSP1: Attagene TRANS-FACTORIAL Multi-Species (XSP1) HepG2 Assay for zebrafish Estrogen Receptor (ESR2B) (AID 2283773)
# Method in brief: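 Medium contained 3 nM 6-alpha-fluorotestosterone. Reporter mRNA induction by exogenous zebrafish ER2b-Gal4 chimera was read 24 h post-dose in transiently transfected HepG2 cells, using RT-PCR, fluorescent labelling, HpaI digestion and capillary electrophoresis.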
# [18] = test system: frog Estrogen Receptor (ESR2), gene 100174814; assay: ATG_frER2_XSP1: Attagene TRANS-FACTORIAL Multi-Species (XSP1) HepG2 Assay for frog Estrogen Receptor (ESR2) (AID 2283774)
# Method in brief: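 Reporter mRNA from a multiplexed TRANS system, measured by RT-PCR with fluorescent labelling and capillary electrophoresis, 24 hours after chemical exposure. Human HepG2 liver cells carried exogenous frog ER-Gal4 chimera; medium included 3 nM 6-alpha-fluorotestosterone; increases versus DMSO analysed.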
# [19] = test system: zebrafish Estrogen Receptor (ESR2A), gene 317734; assay: ATG_zfER2a_XSP1: Attagene TRANS-FACTORIAL Multi-Species (XSP1) HepG2 Assay for zebrafish Estrogen Receptor (ESR2A) (AID 2283778)
# Method in brief: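 Reporter transcripts were quantified by RT-PCR, 6-FAM labelling, HpaI digestion and capillary electrophoresis after 24 h dosing. The cells were HepG2 transiently carrying a zebrafish ER2a–Gal4 construct plus multiplexed UAS reporters; medium contained 3 nM 6-alpha-fluorotestosterone.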
# Chain of Hypoxia-inducible factor 1-alpha (Homo sapiens) (Q16665 whole entry, looked up): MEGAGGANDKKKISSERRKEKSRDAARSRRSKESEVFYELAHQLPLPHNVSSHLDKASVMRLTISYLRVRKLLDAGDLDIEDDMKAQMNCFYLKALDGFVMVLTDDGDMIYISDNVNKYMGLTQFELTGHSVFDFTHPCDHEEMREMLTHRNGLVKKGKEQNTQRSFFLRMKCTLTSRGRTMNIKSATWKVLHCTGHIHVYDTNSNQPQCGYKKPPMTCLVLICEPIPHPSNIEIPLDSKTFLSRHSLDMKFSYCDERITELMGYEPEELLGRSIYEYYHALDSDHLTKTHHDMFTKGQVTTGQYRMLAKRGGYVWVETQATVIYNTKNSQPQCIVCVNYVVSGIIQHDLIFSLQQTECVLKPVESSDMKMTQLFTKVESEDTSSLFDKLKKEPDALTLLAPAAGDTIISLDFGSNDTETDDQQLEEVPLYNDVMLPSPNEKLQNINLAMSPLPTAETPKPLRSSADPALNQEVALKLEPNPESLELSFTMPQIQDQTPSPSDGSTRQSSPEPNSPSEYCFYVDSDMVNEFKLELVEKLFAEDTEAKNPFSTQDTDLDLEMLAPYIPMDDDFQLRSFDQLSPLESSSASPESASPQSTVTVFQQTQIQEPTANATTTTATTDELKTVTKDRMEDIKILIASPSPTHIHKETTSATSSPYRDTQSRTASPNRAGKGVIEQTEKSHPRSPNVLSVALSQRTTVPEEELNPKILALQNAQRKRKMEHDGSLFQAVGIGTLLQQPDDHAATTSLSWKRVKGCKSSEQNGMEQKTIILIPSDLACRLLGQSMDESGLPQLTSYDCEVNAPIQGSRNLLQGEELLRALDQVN
# Chain of human Thromboxane A2 Receptor (TXA2), TBXA2R (gene 6915) (P21731 whole entry, looked up): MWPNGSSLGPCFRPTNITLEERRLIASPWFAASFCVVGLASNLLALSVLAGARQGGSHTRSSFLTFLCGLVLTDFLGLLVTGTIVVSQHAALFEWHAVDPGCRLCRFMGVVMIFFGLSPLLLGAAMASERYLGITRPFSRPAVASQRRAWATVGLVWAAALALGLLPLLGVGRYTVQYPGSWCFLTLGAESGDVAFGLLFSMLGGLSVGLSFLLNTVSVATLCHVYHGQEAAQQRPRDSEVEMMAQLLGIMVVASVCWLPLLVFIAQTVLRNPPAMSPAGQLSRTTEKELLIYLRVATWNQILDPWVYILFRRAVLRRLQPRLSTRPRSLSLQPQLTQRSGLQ
# Chain of human Fibroblast Growth Factor Receptor 1 (FGFR1), FGFR1 (gene 2260) (P11362 whole entry, looked up): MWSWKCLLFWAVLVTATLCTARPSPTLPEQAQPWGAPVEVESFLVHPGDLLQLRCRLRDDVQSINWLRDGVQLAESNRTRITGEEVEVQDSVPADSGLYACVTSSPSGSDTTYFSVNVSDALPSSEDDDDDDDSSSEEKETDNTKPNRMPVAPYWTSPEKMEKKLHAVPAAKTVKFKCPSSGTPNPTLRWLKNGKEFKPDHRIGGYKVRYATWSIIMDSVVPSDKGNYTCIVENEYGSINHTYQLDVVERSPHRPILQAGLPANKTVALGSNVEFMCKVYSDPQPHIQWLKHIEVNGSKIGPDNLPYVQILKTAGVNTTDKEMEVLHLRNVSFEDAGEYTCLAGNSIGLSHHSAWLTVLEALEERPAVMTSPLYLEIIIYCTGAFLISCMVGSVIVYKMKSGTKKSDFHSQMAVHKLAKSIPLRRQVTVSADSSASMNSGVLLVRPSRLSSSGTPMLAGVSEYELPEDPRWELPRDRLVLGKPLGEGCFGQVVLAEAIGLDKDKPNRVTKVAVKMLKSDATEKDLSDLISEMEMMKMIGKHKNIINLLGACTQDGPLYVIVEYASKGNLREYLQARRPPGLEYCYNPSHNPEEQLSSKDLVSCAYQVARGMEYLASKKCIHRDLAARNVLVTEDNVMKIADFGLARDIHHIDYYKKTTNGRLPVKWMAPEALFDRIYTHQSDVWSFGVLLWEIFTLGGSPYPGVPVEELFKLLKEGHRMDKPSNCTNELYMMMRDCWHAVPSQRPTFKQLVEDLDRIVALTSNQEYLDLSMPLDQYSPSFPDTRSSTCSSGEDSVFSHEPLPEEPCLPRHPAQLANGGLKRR
# Chain of human Tyrosine Protein Kinase Receptor Tie-2 (Tie2), TEK (gene 7010) (Q02763 whole entry, looked up): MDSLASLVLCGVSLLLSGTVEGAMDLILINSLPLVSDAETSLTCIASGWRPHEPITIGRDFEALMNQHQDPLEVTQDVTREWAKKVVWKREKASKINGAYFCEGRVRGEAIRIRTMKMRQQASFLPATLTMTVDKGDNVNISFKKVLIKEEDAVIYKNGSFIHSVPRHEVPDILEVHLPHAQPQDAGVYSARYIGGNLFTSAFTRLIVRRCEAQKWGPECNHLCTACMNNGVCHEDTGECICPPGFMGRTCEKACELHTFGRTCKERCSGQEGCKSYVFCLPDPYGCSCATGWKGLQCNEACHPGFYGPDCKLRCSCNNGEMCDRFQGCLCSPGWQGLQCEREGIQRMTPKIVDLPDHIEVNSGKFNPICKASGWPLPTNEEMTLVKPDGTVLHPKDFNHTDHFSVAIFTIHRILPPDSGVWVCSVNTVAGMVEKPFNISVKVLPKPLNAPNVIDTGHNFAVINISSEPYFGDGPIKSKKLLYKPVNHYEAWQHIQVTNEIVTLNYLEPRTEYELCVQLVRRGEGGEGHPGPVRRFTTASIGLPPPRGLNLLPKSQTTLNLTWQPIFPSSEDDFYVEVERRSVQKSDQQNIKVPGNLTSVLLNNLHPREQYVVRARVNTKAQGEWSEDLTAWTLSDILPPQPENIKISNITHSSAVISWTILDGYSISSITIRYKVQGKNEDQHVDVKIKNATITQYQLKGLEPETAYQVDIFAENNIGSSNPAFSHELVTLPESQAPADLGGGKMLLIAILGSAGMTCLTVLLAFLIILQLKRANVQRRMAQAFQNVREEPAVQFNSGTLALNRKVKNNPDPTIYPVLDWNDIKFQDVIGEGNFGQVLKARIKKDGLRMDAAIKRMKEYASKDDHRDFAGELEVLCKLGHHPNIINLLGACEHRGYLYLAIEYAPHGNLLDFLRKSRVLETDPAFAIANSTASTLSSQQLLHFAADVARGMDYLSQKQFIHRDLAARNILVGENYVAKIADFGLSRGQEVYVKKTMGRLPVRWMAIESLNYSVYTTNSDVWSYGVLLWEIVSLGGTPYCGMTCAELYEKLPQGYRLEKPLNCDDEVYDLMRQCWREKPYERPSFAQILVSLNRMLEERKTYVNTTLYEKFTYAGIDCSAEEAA
# Chain of Nuclear factor NF-kappa-B p105 subunit (Homo sapiens) (P19838 whole entry, looked up): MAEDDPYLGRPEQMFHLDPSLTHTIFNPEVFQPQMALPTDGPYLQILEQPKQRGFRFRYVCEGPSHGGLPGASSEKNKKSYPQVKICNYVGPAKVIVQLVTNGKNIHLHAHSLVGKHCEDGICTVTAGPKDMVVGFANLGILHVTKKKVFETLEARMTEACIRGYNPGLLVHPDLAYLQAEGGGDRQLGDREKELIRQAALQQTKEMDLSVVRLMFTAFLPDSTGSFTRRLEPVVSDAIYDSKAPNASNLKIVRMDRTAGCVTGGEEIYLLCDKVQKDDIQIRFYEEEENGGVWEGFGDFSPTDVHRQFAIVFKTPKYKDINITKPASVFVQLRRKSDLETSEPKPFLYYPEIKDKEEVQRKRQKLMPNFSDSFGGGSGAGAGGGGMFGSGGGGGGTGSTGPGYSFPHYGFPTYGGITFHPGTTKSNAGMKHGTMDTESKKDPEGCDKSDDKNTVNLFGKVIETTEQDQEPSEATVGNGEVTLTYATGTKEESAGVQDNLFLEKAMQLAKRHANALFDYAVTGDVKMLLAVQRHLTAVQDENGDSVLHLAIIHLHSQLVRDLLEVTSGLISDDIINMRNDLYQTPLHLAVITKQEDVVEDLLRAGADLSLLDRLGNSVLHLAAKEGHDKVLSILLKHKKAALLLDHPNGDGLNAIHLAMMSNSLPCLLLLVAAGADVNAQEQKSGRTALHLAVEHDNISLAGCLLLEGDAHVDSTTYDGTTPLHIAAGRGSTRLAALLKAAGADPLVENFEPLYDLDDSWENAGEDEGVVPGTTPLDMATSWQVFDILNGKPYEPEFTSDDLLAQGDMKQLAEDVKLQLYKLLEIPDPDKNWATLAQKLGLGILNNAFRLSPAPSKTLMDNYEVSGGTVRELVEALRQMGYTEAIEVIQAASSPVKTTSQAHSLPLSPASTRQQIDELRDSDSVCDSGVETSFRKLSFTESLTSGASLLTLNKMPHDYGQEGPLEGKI
# Chain of human Thyroid Receptor Alpha (TRa), THRA (gene 7067) (P10827 whole entry, looked up): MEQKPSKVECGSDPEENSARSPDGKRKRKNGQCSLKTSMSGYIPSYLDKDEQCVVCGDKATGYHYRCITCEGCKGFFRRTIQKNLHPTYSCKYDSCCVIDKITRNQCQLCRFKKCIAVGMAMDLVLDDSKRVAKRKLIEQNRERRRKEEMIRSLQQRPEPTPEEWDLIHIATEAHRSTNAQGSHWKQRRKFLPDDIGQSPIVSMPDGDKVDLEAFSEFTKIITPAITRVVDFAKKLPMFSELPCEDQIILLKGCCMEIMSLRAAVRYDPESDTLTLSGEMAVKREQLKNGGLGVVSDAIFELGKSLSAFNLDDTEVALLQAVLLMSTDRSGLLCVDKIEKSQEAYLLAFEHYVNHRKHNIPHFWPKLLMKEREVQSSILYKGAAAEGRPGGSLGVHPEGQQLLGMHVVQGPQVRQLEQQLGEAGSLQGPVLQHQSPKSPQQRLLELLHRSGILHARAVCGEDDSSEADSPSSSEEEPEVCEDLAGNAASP
compound,measurement,setting,value
O=CNC(N1CCN(C(NC=O)C(Cl)(Cl)Cl)CC1)C(Cl)(Cl)Cl (stereo not given),AC50,[1],50 µM (active)
same,outcome,[2],inactive
O=c1[nH]c(Cl)c(Cl)cc1Cl,AC50,[3],631 nM (active)
CC1CCCC1.[C-]#[O+].[C-]#[O+].[C-]#[O+].[Mn],outcome,[4],inactive
same,outcome,[5],inactive
same,AC50,[6],50 µM (active)
same,AC50,[7],9.92 µM (active)
O=C(CCl)c1ccccc1,outcome,[8],inactive
same,outcome,[4],inactive
same,outcome,[9],inactive
same,outcome,[10],inactive
same,outcome,[11],inactive
O=[N+]([O-])c1ccc(Cl)cc1,outcome,CDK2 (gene 1017),inactive
same,outcome,[12],inactive
same,outcome,[13],inactive
same,outcome,[8],inactive
same,outcome,[14],inactive
same,outcome,[15],inactive
same,outcome,[10],inactive
CC(C)(c1cc(Cl)c(O)c(Cl)c1)c1cc(Cl)c(O)c(Cl)c1,AC50,[16],992 nM (active)
same,AC50,[17],9.75 µM (active)
same,AC50,[18],3.55 µM (active)
same,AC50,[19],2.02 µM (active)
CC1OC(C)OC(C)O1 (stereo not given),outcome,[3],inactive
CC(C)CCCCCCCOC(=O)c1ccccc1C(=O)OCCCCCCCC(C)C,outcome,[18],inactive
same,outcome,[19],inactive
CCOC(=O)NC(=S)Nc1ccccc1NC(=S)NC(=O)OCC,AC50,[16],2840 nM (active)
CC(C)(C)C(O)C(Oc1ccc(-c2ccccc2)cc1)n1cncn1 (stereo not given),AC50,[1],0.114 µM (active)
same,outcome,[2],inactive
CC(=O)c1cc2c(cc1C)C(C)(C)C(C)CC2(C)C (stereo not given),AC50,[17],25.5 µM (active)
N#CCCCCC#N,outcome,CDK2 (gene 1017),inactive
same,outcome,[12],inactive
same,outcome,[13],inactive
same,outcome,[9],inactive
same,outcome,[14],inactive
same,outcome,[15],inactive
same,outcome,[11],inactive
CC(C)CCCCCCCOP(=O)(Oc1ccccc1)Oc1ccccc1,outcome,[5],inactive
same,outcome,[6],inactive
same,outcome,[7],inactive
